Reference: PubChem BioAssay AID1159580 (chemical genetic matrix, 2015)
The campaign covered roughly 5,500 compounds. About 2,000 (36%) were called active. About 18% were inconclusive and are not listed. No stated cut-off is given here; in the data, active means normalized growth mostly below about 0.91 (no sharp cut-off); inconclusive means no clear call, values can overlap the other calls; inactive means mostly above about 0.92. This is one part of the list.

Assay: chemical genetic growth profiling, strain panel (AID 1159580);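 further: tested at 20 µM; growth read once vehicle control cultures reached saturation at 30 °C; 1 = growth at the plate median or of vehicle wells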
Settings: S. cerevisiae deletion strains, growth OD

Measured: normalized growth

O=C(O)c1c2ccccc2cc2ccccc12
active: locus YDR195W, strain ref2 1.26 [resistant]
inactive: locus YAL013W, strain DEP1, stronger effect = lower value 1.02 | locus YAL021C, strain ccr4, stronger effect = lower value 0.973 | locus YAL026C, strain drs2, stronger effect = lower value 1.02 | locus YAL030W, strain snc1, stronger effect = lower value 0.99 | locus YBL061C, strain skt5, stronger effect = lower value 1 | locus YBR009C, strain hhf1, stronger effect = lower value 0.989 | locus YBR021W, strain FUR4, stronger effect = lower value 0.967 | locus YBR023C, strain chs3, stronger effect = lower value 1.01 | locus YBR171W, strain sec66, stronger effect = lower value 0.994 | locus YBR229C, strain ROT2, stronger effect = lower value 1.02 | locus YBR231C, strain swc5, stronger effect = lower value 1.01 | locus YBR279W, strain paf1, stronger effect = lower value 0.959 | locus YCL011C, strain gbp2, stronger effect = lower value 0.998 | locus YCL016C, strain dcc1, stronger effect = lower value 1.01 | locus YCL029C, strain bik1, stronger effect = lower value 0.992 | locus YCL061C, strain MRC1, stronger effect = lower value 1 | locus YCL069W, strain vba3, stronger effect = lower value 1.01 | locus YCR088W, strain abp1, stronger effect = lower value 0.996 | locus YDL005C, strain med2, stronger effect = lower value 0.99 | locus YDL035C, strain GPR1, stronger effect = lower value 1 | locus YDL040C, strain nat1, stronger effect = lower value 0.991 | locus YDL074C, strain BRE1, stronger effect = lower value 1.03 | locus YDL101C, strain DUN1, stronger effect = lower value 1.02 | locus YDL134C, strain PPH21, stronger effect = lower value 1.01 | locus YDL185W, strain tfp1, stronger effect = lower value 0.953 | locus YDL192W, strain arf1, stronger effect = lower value 0.98 | locus YDR001C, strain nth1, stronger effect = lower value 0.991 | locus YDR069C, strain doa4, stronger effect = lower value 0.991 | locus YDR101C, strain arx1, stronger effect = lower value 0.983 | locus YDR137W, strain rgp1, stronger effect = lower value 0.965 | locus YDR150W, strain NUM1, stronger effect = lower value 1.02 | locus YDR159W, strain sac3, stronger effect = lower value 1.03 | locus YDR162C, strain NBP2, stronger effect = lower value 1.03 | locus YDR297W, strain sur2, stronger effect = lower value 0.99 | locus YDR318W, strain mcm21, stronger effect = lower value 0.976 | locus YDR334W, strain swr1, stronger effect = lower value 1 | locus YDR335W, strain msn5, stronger effect = lower value 1 | locus YDR388W, stronger effect = lower value 0.98 | locus YDR392W, strain spt3, stronger effect = lower value 0.906 | locus YDR502C, strain sam2, stronger effect = lower value 0.986 | locus YEL003W, strain gim4, stronger effect = lower value 0.994 | locus YEL037C, strain rad23, stronger effect = lower value 1.01 | locus YEL061C, strain CIN8 (second series), stronger effect = lower value 0.993 | locus YEL061C, strain CIN8, stronger effect = lower value 1.01 | locus YER015W, strain faa2, stronger effect = lower value 1.01 | locus YER016W, strain bim1, stronger effect = lower value 1.01 | locus YER110C, stronger effect = lower value 0.964 | locus YER111C, strain swi4, stronger effect = lower value 0.997 | locus YER155C, strain BEM2 (second series), stronger effect = lower value 1.01 | locus YER155C, strain BEM2, stronger effect = lower value 1.01 | locus YER167W, strain BCK2, stronger effect = lower value 1.02 | locus YFR010W, strain ubp6, stronger effect = lower value 1.01 | locus YGL078C, strain dbp3, stronger effect = lower value 0.969 | locus YGL086W, strain mad1, stronger effect = lower value 0.984 | locus YGL167C, strain pmr1, stronger effect = lower value 1 | locus YGL173C, strain kem1, stronger effect = lower value 0.996 | locus YGL227W, strain vid30, stronger effect = lower value 1 | locus YGL240W, strain doc1, stronger effect = lower value 0.964 | locus YGL248W, strain PDE1, stronger effect = lower value 1.02 | locus YGL253W, strain hxk2, stronger effect = lower value 1.01 | locus YGR078C, strain PAC10, stronger effect = lower value 1.01 | locus YGR135W, strain pre9, stronger effect = lower value 0.971 | locus YGR229C, strain SMI1, stronger effect = lower value 1.02 | locus YGR252W, strain gcn5, stronger effect = lower value 0.955 | locus YHR013C, strain ard1, stronger effect = lower value 0.926 | locus YHR027C, strain rpn1, stronger effect = lower value 1.01 | locus YHR030C, strain SLT2, stronger effect = lower value 1.01 | locus YHR079C, strain IRE1 (second series), stronger effect = lower value 0.989 | locus YHR094C, strain hxt1, stronger effect = lower value 0.987 | locus YHR129C, strain ARP1, stronger effect = lower value 1.02 | locus YHR142W, strain chs7, stronger effect = lower value 0.987 | locus YHR200W, strain rpn10, stronger effect = lower value 0.977 | locus YIL066C, strain RNR3, stronger effect = lower value 0.981 | locus YIL073C, strain SPO22, stronger effect = lower value 0.924 | locus YIL125W, strain kgd1, stronger effect = lower value 0.959 | locus YIR030C, strain dcg1, stronger effect = lower value 0.987 | locus YJL092W, strain hpr5, stronger effect = lower value 1.01 | locus YJL095W, strain BCK1 (second series), stronger effect = lower value 0.988 | locus YJL095W, strain BCK1, stronger effect = lower value 1 | locus YJL115W, strain asf1, stronger effect = lower value 0.997 | locus YJL129C, strain trk1, stronger effect = lower value 1 | locus YJL134W, strain LCB3, stronger effect = lower value 1.01 | locus YJL154C, strain vps35, stronger effect = lower value 0.988 | locus YJL164C, strain tpk1, stronger effect = lower value 0.969 | locus YJL166W, strain qcr8, stronger effect = lower value 0.973 | locus YJL168C, strain set2, stronger effect = lower value 0.971 | locus YJL187C, strain SWE1 (second series), stronger effect = lower value 1.01 | locus YJL187C, strain SWE1, stronger effect = lower value 0.985
